From PubChem BioAssay
SKN-1 block = suppressors of acrylamide-induced Pgst-4::GFP reporter in worms, primary screen, SKN-1 inhibitor project, whole organism, uHTS, GFP/RFP fluorescence ratio, strain VP596; 0.49% of 360,000 active; C. elegans VP596 Pgst-4::GFP/RFP ratio, 24 h; inhibition, % at 21.8 µM;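 active = interference check ratio from 0.5 to 1.5 plus GFP to RFP signal ratio inhibition reaching or exceeding a fixed threshold, cut at about 30% in these data, passing the limit was not always enough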
MPTP inh = mitochondrial permeability transition pore inhibitors, primary screen, biochemical, isolated mouse mitochondria, absorbance; Ca2+ swelling absorbance, 30 min; inhibition, % at 10 µM; 1.4% of 360,000 active; AID 602449, 2012;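 active = inhibition of 50% or more, scaled per plate between neutral and stimulator controls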;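 also: 0% = DMSO wells given calcium and 100% = 1 mM EGTA wells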
CendR NRP1 mod = modulators of CendR peptide binding to NRP-1, primary screen, biochemical, fluorescence polarization, uHTS | FAM-RPARPAR peptide binding to NRP-1 | inhibition, % at 25 µM | 0.85% of 360,000 active | AID 602438, 2012 | Neuropilin-1 (Homo sapiens), O14786;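 active = inhibition or corrected inhibition above about 18%, plus a signal ratio from 0.5 to 1.5, limit read from the data, passing the limit was not always enough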
Target sequence (O14786 whole entry, looked up): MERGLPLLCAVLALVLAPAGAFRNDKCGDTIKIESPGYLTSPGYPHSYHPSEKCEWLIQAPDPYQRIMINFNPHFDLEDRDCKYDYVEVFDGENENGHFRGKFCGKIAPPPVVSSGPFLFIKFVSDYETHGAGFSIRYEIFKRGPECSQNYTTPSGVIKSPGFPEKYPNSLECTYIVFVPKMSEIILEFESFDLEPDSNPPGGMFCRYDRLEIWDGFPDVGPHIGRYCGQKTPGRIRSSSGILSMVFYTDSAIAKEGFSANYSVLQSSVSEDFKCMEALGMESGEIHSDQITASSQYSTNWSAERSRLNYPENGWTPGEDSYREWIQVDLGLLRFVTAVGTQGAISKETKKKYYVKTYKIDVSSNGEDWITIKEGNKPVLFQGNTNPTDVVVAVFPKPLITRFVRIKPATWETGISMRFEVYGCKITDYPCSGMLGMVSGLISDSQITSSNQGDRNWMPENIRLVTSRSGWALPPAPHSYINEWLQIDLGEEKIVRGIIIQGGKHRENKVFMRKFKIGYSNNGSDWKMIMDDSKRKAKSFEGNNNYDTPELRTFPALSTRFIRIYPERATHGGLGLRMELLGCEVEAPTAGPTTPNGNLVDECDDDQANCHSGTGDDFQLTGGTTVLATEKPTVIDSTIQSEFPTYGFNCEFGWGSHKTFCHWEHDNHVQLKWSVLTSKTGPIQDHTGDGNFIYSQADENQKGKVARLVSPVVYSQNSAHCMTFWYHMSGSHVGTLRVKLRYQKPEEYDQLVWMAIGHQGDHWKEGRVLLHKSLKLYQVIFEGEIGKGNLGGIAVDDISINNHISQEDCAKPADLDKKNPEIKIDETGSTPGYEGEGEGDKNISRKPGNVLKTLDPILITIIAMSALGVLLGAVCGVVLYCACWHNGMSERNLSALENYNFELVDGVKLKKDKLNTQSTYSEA
ATG4B inhibitor = ATG4B protease inhibitors, primary screen, biochemical, fluorescence, uHTS | Cysteine protease ATG4B (Homo sapiens), Q9Y4P1 | ATG4B cleavage of LC3-PLA2, NBD-HPC fluorescence, 1 h | inhibition, % at 8.33 µM | 0.51% of 340,000 active; in the data active = inhibition above about 40%
CFTR F508del cor = F508del CFTR correction, initial screen, CFBE line, single point; 0.36% of 350,000 active; activity (quench increase), % at 7.58 µM; CFBE cells, YFP halide quenching; stimulated with forskolin plus potentiator P3; % fluorescence drop versus neutral controls;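 active = mean added fluorescence quench of at least 8% versus neutral control, with both replicates also reaching 8%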;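 also: cells transiently co-express mutant CFTR-F508del with the halide-sensitive YFP; corrector assay measuring rescue of mutant channel to the surface after 24 h compound exposure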
MPTP counter = fluorescence retest of MPTP screen hits in isolated mitochondria, single concentration; shares compounds with MPTP inh; membrane potential, Rhodamine 123 fluorescence; inhibition, % at 10 µM; AID 624504, 2012; 78% of 5,000 active; in the data active = inhibition above about 22%;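 also: 0% = DMSO vehicle and 100% = positive control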
MPTP abs DR = mitochondrial permeability transition pore inhibitors, dose response, biochemical, absorbance, uHTS hits. shares compounds with MPTP inh. AID 651561, 2012. IC50, µM. isolated mitochondria swelling. 58% of 780 active; in the data active = IC50 below about 20 µM
MPTP counter DR = fluorescent counter-screen in isolated mitochondria, dose response, counter-screen for MPTP inhibitor project, biochemical, fluorescence, uHTS hits; isolated mitochondria counterscreen, fluorescence read-out; shares compounds with MPTP inh; IC50, µM; 49% of 780 active; in the data active = IC50 below about 80 µM
* hit, by the source's call; i = inactive; / = no result shown. The list is not random: actives were taken first. Their share in the collection is about 2.7%.

SMILES | SKN-1 block | MPTP inh | CendR NRP1 mod | ATG4B inhibitor | CFTR F508del cor | MPTP counter | others
CN(c1ccccc1)S(=O)(=O)c1cccc(NC(=O)c2ccc(Cl)c([N+](=O)[O-])c2)c1 | -4.4 | 95.1* | -0.6 | -3.8 | -1.6 | 84.3*
CCOC(=O)c1sc(=S)n(C)c1NC(=O)c1cccc(Br)c1 | 8.7 | 50.9* | -4.3 | -3.1 | -1.0 | 76.0*
CC(C)NC(=O)Nc1ccc2c(c1)C(=O)N([C@@H](C)CO)C[C@@H](C)[C@H](CN(C)S(=O)(=O)c1ccc(Cl)cc1)O2 | / | / | / | / | 0.1 | /
COc1ccccc1NC(=S)NCc1ccccc1Cl | 1.9 | 0.0 | -7.9 | 5.1 | -3.5 | /
Cc1cc(C(F)(F)F)c2c(n1)sc1c(O)cc(=O)[nH]c12 | 2.6 | -1.5 | -9.3 | 0.8 | 0.3 | /
N#C/C(=N\Nc1ccccc1)C(N)=S | -5.1 | 6.3 | -2.9 | 2.9 | 1.6 | /
CC(=O)Nc1nc(-c2ccc(Cl)cc2)ns1 | 13.8 | 87.8* | -15.3 | 0.4 | / | 60.4*
CC1CCCN(CCC(=O)c2ccc(Br)cc2)C1 (stereo not given) | -3.9 | 114.1* | -2.5 | -1.1 | / | 5.3 | MPTP abs DR=5.67*;MPTP counter DR=>80
Cc1nn(-c2ccccc2)c2ncc(C(=O)c3cc(Cl)ccc3O)cc12 | -4.4 | 62.1* | 9.0 | 39.2 | / | 83.0*
COc1cc([N+](=O)[O-])cc(/C=N/NC(=O)c2ccc(NC(=O)c3ccc(C)cc3)cc2)c1O | 7.3 | 111.8* | -12.6 | -0.6 | -6.1 | 1.2
CCN(c1ccccc1)S(=O)(=O)c1cc(C(=O)Nc2ccc(F)c(F)c2)ccc1F | 10.0 | 91.4* | -15.4 | -1.8 | / | 81.2*
O=S1(=O)CCOC[C@H](Cc2ccccc2)N1Cc1ccc(F)cc1 | 10.0 | 1.5 | 9.7 | 0.3 | -0.1 | /
COc1ccc(-c2nc(-c3ccccn3)no2)cc1 | 12.2 | 0.1 | 8.2 | -7.1 | 2.0 | /
CN(Cc1ccc(F)cc1)C(=O)c1cccc(OCc2ccccc2)c1 | 19.6 | -1.0 | 5.0 | 4.7 | 1.3 | /
COc1ccc(N=C2SCC(=O)N2CCc2ccc(OC)c(OC)c2)cc1 | 1.1 | 22.0 | 4.8 | -0.1 | -1.2 | /
CCC(=O)N1[C@H](CO)[C@H](c2ccc(-c3ccc(F)cc3)cc2)[C@@H]1CNC(C)=O | / | / | / | / | 1.4 | /
COC(=O)CCC(=O)OC1(C)C(=O)C2=CN(c3ccc(OC)cc3)C(c3ccc(OC)cc3)=CC2=C(Br)C1=O (stereo not given) | 8.2 | 0.7 | 4.6 | 2.7 | / | /
COCC#Cc1cnc2c(c1)C(=O)N([C@H](C)CO)C[C@@H](C)[C@H](CN(C)C(C)=O)O2 | / | / | / | / | -2.3 | /
C[C@H](CO)N1C[C@H](C)[C@H](CN(C)C)Oc2ccc(NC(=O)CCCN(C)C)cc2C1=O | / | / | / | / | -0.1 | /
COc1ccc(/C(C)=N/Nc2ncc(Cl)cc2Cl)c(O)c1 | 9.9 | 73.3* | 0.0 | 2.5 | 7.4 | 72.9*
CC(=O)Nc1cccc(NC(=O)Nc2cccc(F)c2)c1 | -5.0 | 6.4 | -1.1 | -10.4 | 0.0 | /
S=C(Nc1ccc(Br)cc1)NC1CCCC1 | 7.5 | 95.0* | -8.5 | -2.8 | / | 97.3*
Cc1cc2oc3ccc(NCCCn4ccnc4)cc3c(=O)c2cc1C | 4.7 | 57.5* | -133.4 | 4.7 | -2.8 | -2.0
COc1cccc(CNC(=O)[C@H]2[C@H](CO)[C@H]3Cn4c(ccc(C5=CCCCC5)c4=O)[C@@H]2N3)c1 | / | / | / | / | 0.3 | /
CCCC#Cc1cnc2c(c1)C(=O)N([C@H](C)CO)C[C@@H](C)[C@@H](CN(C)C(=O)C1CC1)O2 | / | / | / | / | 2.2 | /
SMILES | SKN-1 block | MPTP inh | CendR NRP1 mod | ATG4B inhibitor | CFTR F508del cor | MPTP counter | others
CCC(=O)N1C[C@@H](C)[C@@H](OC)CN(C)C(=O)c2ccc(NC(=O)c3ccccc3)cc2OC[C@@H]1C | / | / | / | / | 1.5 | /
CC(=O)Nc1nc(C)c(Oc2ccccc2)c(=O)[nH]1 | 14.6 | -0.7 | 11.8 | 0.2 | / | /
CSc1nc(Cl)c(Cc2ccc(OC(C)C)cc2)c(N(C)C)n1 | 16.9 | 59.5* | 9.5 | 10.1 | -7.1 | 10.3 | MPTP abs DR=i;MPTP counter DR=35.2*
CCOC(=O)COc1ccc(S(=O)(=O)NCc2ccncc2)cc1 | -1.5 | 88.5* | 1.5 | -4.4 | / | 85.6*
C[C@H](CO)N1C[C@H](C)[C@@H](CN(C)Cc2ccc(C(=O)O)cc2)Oc2ccc(NC(=O)Nc3ccc(F)cc3)cc2CC1=O | / | / | / | / | -2.1 | /
c1ccc2c(c1)Cn1c-2nc2ccccc21 | -16.7 | 1.1 | 4.9 | 0.9 | / | /
Cc1ccc(C)c(OCC(O)CN2CCC(Cc3ccccc3)CC2)c1 (stereo not given) | 11.3 | 78.2* | 15.2 | -4.7 | 0.7 | 19.5 | MPTP abs DR=6.84*;MPTP counter DR=12.7*
NC(=O)CCN1CCN(CCOC2Cc3cc(Cl)ccc3Sc3ccccc32)CC1 (stereo not given) | 6.6 | 61.6* | 0.3 | 3.9 | / | -7.6 | MPTP abs DR=>100;MPTP counter DR=>80
CN(CC(=O)Nc1ccc(Cl)c(Cl)c1)C(=O)C12CC3CC(CC(C3)C1)C2 | 1.5 | 64.2* | -2.2 | -12.4 | 0.8 | 82.5*
COC(=O)[C@H]1[C@@H]2COc3ccccc3[C@H]2N[C@H]1C(=O)OC | / | / | / | / | -0.5 | /
ClC(Cl)c1nnc(-c2ccccc2)c(-c2c[nH]c3ccccc23)n1 | 9.1 | 52.2* | -1.4 | -2.9 | / | 46.7*
Cc1cccc(OC(=O)NCCOC(=O)N(O)c2ccc(Cl)cc2)c1 | -7.4 | 91.2* | 2.4 | 0.9 | -3.5 | 81.2*
CC1(C)CC(=O)C2=C(C1)NC1=C(C(=O)c3ccccc31)C2c1ccc(Cl)cc1 (stereo not given) | 17.0 | 98.5* | -14.5 | -0.4 | / | 51.9*
O=C1NC(=S)S/C1=C\c1cc(Cl)ccc1Cl | -13.4 | 98.5* | -98.7 | 10.0 | -0.6 | 84.0*
CC(=O)c1cccc(NC(=O)Nc2ccc3c(c2)N(C)C(=O)CS3)c1 | -0.3 | 90.3* | -12.4 | -6.3 | / | 76.4*
Cc1sc2ncnc(N3CCN(S(=O)(=O)c4ccc(Br)cc4)CC3)c2c1C | 11.1 | 92.8* | 1.6 | 5.6 | 0.6 | 109.6*
Cc1ccc(CNC(=O)c2ccc3c(c2)S(=O)(=O)c2ccccc2C3=O)o1 | -17.7 | -3.0 | 4.5 | -13.9 | -2.8 | /
Cc1nn(C(C)C(=O)NNC(=S)Nc2ccc(Cl)cc2)c(C)c1[N+](=O)[O-] (stereo not given) | 20.1 | 51.4* | -8.3 | 7.3 | / | 60.0*
COc1ccc(-n2cc(CNC3CCN(C)CC3)c(-c3cccc(F)c3)n2)cc1 | -10.6 | 93.4* | 2.1 | -5.6 | -7.6 | -13.6 | MPTP abs DR=7.04*;MPTP counter DR=>80
